Experimental data from PubChem BioAssay.
Active and inactive are the calls of the source.

Legend:
Albumin (Bos taurus) = Albumin (Bos taurus) (UniProt P02769); assay: compounds binding labelled BSA control protein – biochemical, small-molecule microarray, Alexa647 label, 635/667 nm fluorescence, artefact control for SMM control protein annotation, profiling panel (AID 1118); details: BSA-A647 binding, fluorescence 635 nm, higher = more signal;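 note: score merges 667 nm emission intensity and signal-to-noise per printed compound spot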
Albumin (Bos taurus), sequence (P02769 whole entry, looked up): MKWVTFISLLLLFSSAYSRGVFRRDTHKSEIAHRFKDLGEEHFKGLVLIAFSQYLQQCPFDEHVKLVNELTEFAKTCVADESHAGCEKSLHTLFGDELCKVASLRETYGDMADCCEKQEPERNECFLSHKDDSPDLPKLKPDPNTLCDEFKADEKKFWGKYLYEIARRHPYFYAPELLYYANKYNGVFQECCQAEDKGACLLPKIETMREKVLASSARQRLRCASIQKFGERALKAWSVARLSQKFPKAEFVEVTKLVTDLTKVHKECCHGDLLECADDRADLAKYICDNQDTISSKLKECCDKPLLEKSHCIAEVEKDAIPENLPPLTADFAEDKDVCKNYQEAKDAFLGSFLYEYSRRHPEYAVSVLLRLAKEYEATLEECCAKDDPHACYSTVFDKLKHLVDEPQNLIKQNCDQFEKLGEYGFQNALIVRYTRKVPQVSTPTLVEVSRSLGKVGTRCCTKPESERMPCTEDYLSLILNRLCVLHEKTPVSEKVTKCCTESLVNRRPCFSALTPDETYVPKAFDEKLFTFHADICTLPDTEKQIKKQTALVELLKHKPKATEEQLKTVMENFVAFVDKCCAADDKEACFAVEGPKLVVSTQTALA

[1] = probe aXIP binding to arrayed compounds – biochemical, NeuroSMM set, 635/667 nm fluorescence, primary screen (AID 1119); details: small-molecule microarray, higher = more signal, called active from +8 up or from −8 down;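 note: probe is the protein aXip251-270 applied at 1 µg/mL to compound-printed slides; binding of probe to printed compounds measured as 667 nm fluorescence plus signal to noise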
[2] = probe aNOTCH3 binding on compound microarray – biochemical, small-molecule microarray, 635/667 nm fluorescence, primary screen (AID 1120); details: higher = more signal;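 note: probe is a biotin-tagged antibody raised against NOTCH3 rather than NOTCH3 protein; score merges spot fluorescence near 667 nm with spot signal to noise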
[3] = probe aNOTCH2 binding on compound microarray – biochemical, small-molecule microarray, 635/667 nm fluorescence, primary screen (AID 1121); details: higher = more signal;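 note: score merges feature fluorescence read at 667 nm with its signal to noise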
[4] = molecular target: Carbonic anhydrase 2 (Homo sapiens) (UniProt P00918); assay: compounds binding carbonic anhydrase 2 – biochemical, small-molecule microarray, Alexa647-labelled CAII, profiling panel (AID 1122); details: CAII-A647 binding fluorescence, higher = more signal
[5] = COS7 lysate on small-molecule microarray, probe aHis, 635 nm (AID 1123); details: COS7 cell lysate, fluorescence, higher = more signal;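 note: z-score combines 667nm fluorescence intensity with signal-to-noise per printed compound spot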
[6] = probe aLAP1 signal on lysate-treated microarray – cell lysate, small-molecule microarray, COS7 lysate, primary screen (AID 1124); details: probe aLAP1, fluorescence, higher = more signal;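 note: lysate comes from COS7 cells expressing LAP1 and is applied at 0.3 µg/mL; score merges spot fluorescence near 667 nm with signal-to-noise over triplicate slides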
Sam68 (KHDRBS1) = assay: compounds binding KHDRBS1 protein – biochemical, small-molecule microarray, 635 nm fluorescence, primary screen (AID 1125); details: higher = more signal;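 note: score merges 667 nm channel intensity with signal to noise over triplicate slides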
[7] = tested on: Chordin-like protein 2 (CHRDL2); assay: compounds binding chordin-like 2 – biochemical, small-molecule microarray, 635 nm fluorescence, primary screen (AID 1126); details: fluorescence 635 nm, higher = more signal;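 note: printed compound slides probed with Chrdl2 protein at 4 µg/mL for 1 h at 4 C; score merges 667 nm emission intensity with signal to noise over three replicate slides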
[8] = molecular target: Concanavalin-A (Canavalia ensiformis) (UniProt P02866); assay: compounds binding concanavalin A lectin – biochemical, small-molecule microarray, Alexa647 label, 635 nm, artefact control for SMM control protein annotation, primary screen (AID 1127); details: ConA-A647 binding fluorescence, higher = more signal;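 note: z combines 667 nm emission intensity with signal-to-noise across three replicate slides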
Concanavalin-A (Canavalia ensiformis), sequence (P02866 whole entry, looked up): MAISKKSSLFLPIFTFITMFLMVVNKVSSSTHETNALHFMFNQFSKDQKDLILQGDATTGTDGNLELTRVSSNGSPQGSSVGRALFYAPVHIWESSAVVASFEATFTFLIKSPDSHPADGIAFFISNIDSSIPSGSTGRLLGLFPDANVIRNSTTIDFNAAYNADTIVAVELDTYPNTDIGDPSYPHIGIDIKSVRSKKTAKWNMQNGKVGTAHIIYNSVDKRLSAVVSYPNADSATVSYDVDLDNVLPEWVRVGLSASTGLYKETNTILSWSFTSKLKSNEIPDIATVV

Compound | composite z-score (Albumin (Bos taurus)) | composite Z-score [1] | composite z-score [2] | composite z-score [3] | composite z-score [4] | composite z-score [5] | composite z-score [6] | composite z-score (Sam68 (KHDRBS1)) | composite z-score [7] | composite z-score [8]
O=C1c2ccccc2[C@](Cc2ccccc2I)(C(=O)NCCN2CCOCC2)[C@H](c2ccc(CO)cc2)N1C1CCCCC1 | 0.55 | 0.424 (inactive) | 0.323 | -0.052 | 0.548 | 1.41 | 0.382 | 1.31 | 0.67 | 1.15
CC(C)C[C@@H]1NC(=O)[C@@H]2C[C@H](C(=O)NCc3ccc(F)cc3)[C@H](c3cccc(OCCO)c3)N2C1=O | -0.972 | 0.532 (inactive) | -0.229 | -0.166 | 0.549 | 0.558 | 1.19 | 0.72 | 0.915 | 0.902
C=C(COC)/C(=C/C[C@@H](OC(C)=O)c1ccc(OCCO)cc1)c1cnc2ccccc2c1 | 0.0772 | -0.225 (inactive) | 0.112 | -0.14 | 0.913 | -0.161 | 0.999 | 0.74 | 1.41 | 1.14
O=C1C[C@]2(c3ccc([N+](=O)[O-])cc3)C(=O)N(CC(F)(F)F)c3cc(CO)ccc3[C@H]2N1C1CCCCC1 | -0.749 | -0.0774 (inactive) | -0.125 | -0.112 | -0.634 | 0.0971 | 0.206 | -0.686 | -1.26 | -0.546
[N-]=[N+]=Nc1ccccc1[C@H]1OC(c2ccc(OCCCO)cc2)=N[C@@]1(CCS(=O)(=O)c1ccccc1)C(N)=O | 0.485 | 0.211 (inactive) | 0.264 | 0.113 | 0.795 | 1.43 | 0.469 | 1.22 | 0.0869 | 0.868
COC(=O)C(CC#Cc1ccc2c(c1)[C@]1(C(=O)N2)[C@H](c2ccc(OCCO)cc2)N2[C@H](c3ccccc3)[C@H](c3ccccc3)OC(=O)[C@H]2[C@@H]1C(=O)Nc1nc2ccccc2s1)C(=O)OC | 0.959 | -0.0045 (inactive) | 0.0038 | -0.183 | 0.546 | 2.4 | -0.065 | 1.31 | 0.326 | 1.16
COc1ccc(C(O)C2C=CC3C(=O)N(Cc4ccccc4)C(=O)C3N2n2cnnc2)cc1OCc1ccccc1 (stereo not given) | 0.799 | -1.19 (inactive) | 0.0493 | -0.152 | 0.771 | 1.5 | -0.276 | 0.953 | -0.34 | 0.681
CCC(CC)C(O)C1C=CC2C(=O)NC(=O)C2N1Nc1ccc(Cl)cc1Cl (stereo not given) | 0.869 | 0.818 (inactive) | 0.237 | 0.0333 | 0.654 | 2.18 | 1.02 | 0.887 | -0.381 | 1.06
N#Cc1ccc(NN2C(C(O)C(c3ccccc3)c3ccccc3)C=CC3C(=O)N(c4ccccc4)C(=O)C32)cc1 (stereo not given) | 0.983 | -0.442 (inactive) | 0.673 | 0.11 | 0.407 | 2.95 | -0.0751 | 1.3 | -0.558 | 1.17
CN(C)C(=O)[C@@]1(CCS(=O)(=O)c2ccccc2)COC(c2ccc(OCCCO)cc2)=N1 | 0.401 | 0.319 (inactive) | 0.125 | -0.0406 | 0.813 | 2.28 | 0.441 | 0.203 | -0.466 | 0.469
CC1CC/C=C\[C@H]2OC34C=CCN(C(C)(C)C)C(=O)[C@H]3N(CCO)C(=O)[C@@H]4C2C(=O)O1 (stereo not given in full) | 0.922 | 0.108 (inactive) | -0.341 | -0.148 | 0.917 | 1.08 | 1.41 | -0.719 | -1.31 | -2.33
C=CCNC(=O)[C@@H]1[C@H]2C(=O)O[C@H](c3ccccc3)[C@H](c3ccccc3)N2[C@H](c2ccccc2OCCO)[C@@]12C(=O)N(C(=O)OCCOC)c1ccccc12 | 0.236 | 0.318 (inactive) | 0.492 | -0.0878 | 0.395 | 0.938 | 0.594 | 1.31 | 0.66 | 1.16
CCCCCCc1nc(-c2ccc(OC)nc2)cc2c1[Si](C(C)C)(C(C)C)O[C@H]2c1ccccc1 | -0.807 | 0.131 (inactive) | -0.0864 | -0.166 | -0.0224 | 0.0277 | -0.08 | -0.187 | 1.12 | 0.0837
C=C(CCCC)/C(=C/C[C@@H](OC(=O)c1ccncc1)c1ccc(OCCO)cc1)c1cc(C(=O)OC)ccc1OC | 0.445 | -0.367 (inactive) | -0.0288 | -0.123 | 0.554 | 0.517 | 0.546 | 1.12 | 0.0685 | 0.249
O=C(OCc1ccccc1)C1=CCC2c3[nH]c4ccccc4c3C(=O)C1N2S(=O)(=O)c1ccccc1[N+](=O)[O-] (stereo not given) | 0.994 | 0.0421 (inactive) | 0.6 | 0.285 | 0.777 | 2.61 | 0.335 | 1.06 | -0.328 | 0.996
COCCOC(=O)N1C(=O)[C@@]2(c3cc(C#CCC(C(=O)OC)C(=O)OC)ccc31)[C@H](c1ccccc1OCCO)N1[C@H](c3ccccc3)[C@H](c3ccccc3)OC(=O)[C@H]1[C@@H]2C(=O)N1CCN(c2ncccn2)CC1 | 0.846 | 0.347 (inactive) | 0.225 | -0.0249 | 0.499 | 1.66 | 0.596 | 1.31 | 1.04 | 1.12
COCCCNC(=O)[C@@]1(C)c2ccccc2C(=O)N(C(C)C)[C@H]1c1ccc(CO)cc1 | -0.106 | 0.466 (inactive) | 0.0001 | 0.0023 | 0.693 | 0.75 | 0.0526 | 1.16 | 1.08 | 0.67
Cc1ccc(N2C(=O)c3ccccc3[C@@H](C(=O)NC3CC3)[C@@H]2c2ccc(CO)cc2)nc1 | -0.301 | -0.648 (inactive) | -0.481 | -0.165 | 0.677 | -0.663 | 0.653 | -2.27 | -1.97 | -0.616
COCCOC(=O)N1C(=O)[C@@]2(c3cc(C#CC4(O)CCCCCC4)ccc31)[C@H](c1ccccc1OCCO)N1[C@H](c3ccccc3)[C@H](c3ccccc3)OC(=O)[C@H]1[C@@H]2C(=O)N1CCN(c2ncccn2)CC1 | 0.781 | -0.291 (inactive) | -0.0313 | -0.0432 | 0.596 | 1.12 | 0.384 | 1.29 | 0.336 | 1.09
C=CCOC(=O)[C@@H]1[C@H]2C(=O)O[C@H](c3ccccc3)[C@H](c3ccccc3)N2[C@H](c2ccc(OCCOC(=O)[C@@H]3C[C@@H]4C(=O)NCC(=O)N4[C@@H]3c3ccc(O)cc3)cc2)[C@@]12C(=O)Nc1ccc(I)cc12 | 0.471 | -0.666 (inactive) | -0.0879 | -0.108 | 0.617 | 1.04 | -0.143 | 1.31 | 1.03 | 1.19
O=C1N(Cc2ccccc2)c2ccccc2[C@@H]2OC(c3ccc(OCCCO)cc3)=N[C@]12CCS(=O)(=O)c1ccccc1 | 0.272 | 1.29 (inactive) | 0.147 | -0.0079 | 0.626 | 2.52 | -0.276 | 0.895 | 0.0187 | 1.14
